{"source": "paper PMC4336329", "about": "(PLoS ONE, 2015)", "note": "The whole screen tested about 310,000 compounds, of which about 2,200 (0.71%) showed an effect of 50% or more. Effects have a minus sign here. The entries come from a sample that favours strong results as a whole."}
{"biological_target": "human ether-à-go-go-related gene (hERG) potassium channel (human, UniProt Q12809)", "sequence (Q12809 whole entry, looked up)": "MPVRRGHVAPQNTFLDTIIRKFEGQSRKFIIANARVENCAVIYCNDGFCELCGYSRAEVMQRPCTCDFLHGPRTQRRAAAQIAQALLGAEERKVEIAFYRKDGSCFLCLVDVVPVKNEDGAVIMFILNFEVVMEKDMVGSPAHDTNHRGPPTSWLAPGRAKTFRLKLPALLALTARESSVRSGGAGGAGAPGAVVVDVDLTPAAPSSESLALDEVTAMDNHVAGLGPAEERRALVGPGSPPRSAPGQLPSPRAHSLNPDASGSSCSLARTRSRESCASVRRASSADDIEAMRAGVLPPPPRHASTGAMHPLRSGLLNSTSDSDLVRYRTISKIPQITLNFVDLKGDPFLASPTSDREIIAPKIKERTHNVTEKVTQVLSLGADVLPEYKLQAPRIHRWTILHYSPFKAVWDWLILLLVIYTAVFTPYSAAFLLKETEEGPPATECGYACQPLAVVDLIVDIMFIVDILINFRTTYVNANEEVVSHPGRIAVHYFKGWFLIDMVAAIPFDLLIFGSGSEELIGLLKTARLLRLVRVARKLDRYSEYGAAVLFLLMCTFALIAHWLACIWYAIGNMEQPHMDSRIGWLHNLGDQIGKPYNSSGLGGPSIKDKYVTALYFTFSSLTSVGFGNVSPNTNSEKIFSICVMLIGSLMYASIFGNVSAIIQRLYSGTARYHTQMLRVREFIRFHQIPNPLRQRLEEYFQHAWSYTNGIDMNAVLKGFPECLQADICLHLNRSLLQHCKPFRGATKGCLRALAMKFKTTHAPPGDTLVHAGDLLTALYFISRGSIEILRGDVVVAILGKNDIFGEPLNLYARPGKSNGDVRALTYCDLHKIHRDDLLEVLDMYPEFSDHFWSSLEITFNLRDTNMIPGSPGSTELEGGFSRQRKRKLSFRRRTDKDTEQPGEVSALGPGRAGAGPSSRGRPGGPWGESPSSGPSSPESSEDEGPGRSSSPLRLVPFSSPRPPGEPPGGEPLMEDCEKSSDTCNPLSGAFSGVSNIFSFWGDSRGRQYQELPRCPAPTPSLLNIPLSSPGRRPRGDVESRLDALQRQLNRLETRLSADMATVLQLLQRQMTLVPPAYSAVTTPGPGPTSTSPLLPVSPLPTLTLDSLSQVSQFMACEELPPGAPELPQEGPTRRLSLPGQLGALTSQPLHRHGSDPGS", "experiment": "primary screen, population patch clamp on CHO cells stably expressing hERG; higher = less effect of the substance", "units": {"hERG current change (%, negative = inhibition) at 1uM": "%"}}
{"smiles": "O=C(CCC(=O)c1cccs1)OCc1nc2ccccc2s1", "hERG current change (%, negative = inhibition) at 1uM": 12.6}
{"smiles": "CCN(CC)S(=O)(=O)c1ccc(NC(=O)COC(=O)c2c[nH]c(=O)[nH]c2=O)cc1", "hERG current change (%, negative = inhibition) at 1uM": 11.1}
{"smiles": "OCC[N+]12CCC(CC1)C(C(O)(c1ccccc1)c1ccccc1)C2", "note": "(stereo not drawn)", "hERG current change (%, negative = inhibition) at 1uM": 15.2}
{"smiles": "CC12CCC(=O)N1C(C(=O)Nc1cc(C(F)(F)F)ccc1N1CCOCC1)CS2", "note": "(stereo not drawn)", "hERG current change (%, negative = inhibition) at 1uM": 10.5}
{"smiles": "O=c1c2c(nc3n1CCS3)c1cc(F)ccc1n2Cc1cc(=O)n2cc(Cl)ccc2n1", "hERG current change (%, negative = inhibition) at 1uM": 10.3}
{"smiles": "Cc1ccc(NCCC(=O)c2cccs2)cc1C", "hERG current change (%, negative = inhibition) at 1uM": 5.33}
{"smiles": "O=C(NN=C1C2CC3CC(C2)CC1C3)c1ccncc1", "hERG current change (%, negative = inhibition) at 1uM": -0.112}
{"smiles": "CC(C)C(NC(=S)NCc1ccccc1)C(=O)O", "note": "(stereo not drawn)", "hERG current change (%, negative = inhibition) at 1uM": 12.7}
{"smiles": "CC(C)CCCN1C(N(C)C)=NC[C@@H]1Cc1ccccc1", "hERG current change (%, negative = inhibition) at 1uM": -2.29}
{"smiles": "O=C(CCN1CCN(CC(=O)Nc2ccccc2F)CC1)Nc1ccccc1F", "hERG current change (%, negative = inhibition) at 1uM": -38.4}
{"smiles": "COc1cccc(N2CCN(C(=O)CC(NC(=O)c3ccccc3)c3ccccc3)CC2)c1", "note": "(stereo not drawn)", "hERG current change (%, negative = inhibition) at 1uM": -27}
{"smiles": "COc1ccc(C(=O)C2CCCN(Cc3cn[nH]c3-c3ccccc3)C2)cc1OC", "note": "(stereo not drawn)", "hERG current change (%, negative = inhibition) at 1uM": -75.4}
{"smiles": "COc1ccc(NC(=S)N(CCCN2CCOCC2)C(C)c2cc3ccccc3o2)cc1", "note": "(stereo not drawn)", "hERG current change (%, negative = inhibition) at 1uM": -63.1}
{"smiles": "CC1=C(C(=O)Nc2ccccc2F)C(c2ccsc2)C2=C(CC(C)(C)CC2=O)N1", "note": "(stereo not drawn)", "hERG current change (%, negative = inhibition) at 1uM": 1.33}
{"smiles": "CCOc1ccc(CN(C)CCc2ccccn2)cc1.O=C(O)C(=O)O", "hERG current change (%, negative = inhibition) at 1uM": -58.8}
{"smiles": "CN(C)c1ccc(NC(=O)CN2CCC(C(=O)c3ccc(F)cc3)CC2)cc1", "hERG current change (%, negative = inhibition) at 1uM": -4.93}
{"smiles": "CCOc1ccc(Nc2nc(N)nc(CN(C)C3CCCCC3)n2)cc1", "hERG current change (%, negative = inhibition) at 1uM": -58.2}
{"smiles": "Cc1cc(C(=O)NC2CCCCC2)on1", "hERG current change (%, negative = inhibition) at 1uM": 10.2}
{"smiles": "COc1ccc(C(=O)C2CCCN(Cc3cccn3-c3nccs3)C2)cc1F", "note": "(stereo not drawn)", "hERG current change (%, negative = inhibition) at 1uM": -91.4}
{"smiles": "COc1ccc(C(=O)NC2CC2)cc1OC1CCN(Cc2cnn(C)c2)CC1", "hERG current change (%, negative = inhibition) at 1uM": 6.61}
{"smiles": "CC(=O)Nc1ccc(S(=O)(=O)N2CCN(c3nc(C)cc(C)n3)CC2)cc1", "hERG current change (%, negative = inhibition) at 1uM": 14.9}
{"smiles": "O=C(Nc1cc(C(=O)N2CCCC2)ccc1N1CCCC1)c1ccccc1F", "hERG current change (%, negative = inhibition) at 1uM": -82.8}
{"smiles": "O=C(O)C(=O)O.c1ccc(CN2CCN(CCOCCOc3ccc4c(c3)CCC4)CC2)cc1", "hERG current change (%, negative = inhibition) at 1uM": 11.6}
{"smiles": "CCN(CC)S(=O)(=O)c1ccc(N2CCOCC2)c(NS(=O)(=O)c2cc(C(C)(C)C)ccc2C)c1", "hERG current change (%, negative = inhibition) at 1uM": 6.68}
{"smiles": "COc1cc2c(cc1OC)C(=O)Cc1ccc3c(c1CN(C)CC2)OCO3", "hERG current change (%, negative = inhibition) at 1uM": -39.4}
{"smiles": "O=C(c1ccc(Cl)cc1)c1cc([N+](=O)[O-])ccc1N1CCOCC1", "hERG current change (%, negative = inhibition) at 1uM": 10.3}
{"smiles": "Cn1cc(-c2nnnn2-c2ccc(Cl)cc2)c(=O)c2ccccc21", "hERG current change (%, negative = inhibition) at 1uM": -66.3}
{"smiles": "CCOC(=O)C1=C(C)NC(C)=C(C(=O)OCC)C1c1ccc(Br)o1", "hERG current change (%, negative = inhibition) at 1uM": 9.3}
{"smiles": "Cc1cc(N2CCOCC2)n2nc(C)c(-c3ccc(Cl)cc3)c2n1", "hERG current change (%, negative = inhibition) at 1uM": 7.28}
{"smiles": "CCN1CCN(C(=O)c2cc3c(=O)n(C)c4ccccc4c3n2C)CC1", "hERG current change (%, negative = inhibition) at 1uM": 8.54}
{"smiles": "O=C(NCCn1cccn1)c1ccc(OC2CCN(CCc3ccccc3)CC2)cc1", "hERG current change (%, negative = inhibition) at 1uM": -1.71}
{"smiles": "Cc1ccc2nsnc2c1NC(=O)c1cccnc1Cl", "hERG current change (%, negative = inhibition) at 1uM": 15.1}
{"smiles": "CCOc1ccc(NC(=O)N(CCC(C)C)C2CCN(C(C)=O)CC2)cc1", "hERG current change (%, negative = inhibition) at 1uM": 7.21}
{"smiles": "Cc1cc(C)c(S(C)(=O)=O)c(S(=O)c2ccc(Cl)cc2)n1", "note": "(stereo not drawn)", "hERG current change (%, negative = inhibition) at 1uM": 3.19}
{"smiles": "CC(=O)N/C(=N/c1nc(C)cc(C)n1)Nc1ccc(C)cc1C", "hERG current change (%, negative = inhibition) at 1uM": 4.11}
{"smiles": "N#Cc1c(-c2ccccc2)cc(-c2ccc3c(c2)OCO3)[nH]c1=O", "hERG current change (%, negative = inhibition) at 1uM": 11}
{"smiles": "O=C(O)c1ccc(NCc2ccc3c(c2)OCO3)cc1", "hERG current change (%, negative = inhibition) at 1uM": 10.6}
{"smiles": "Cc1oc(-c2ccc(Cl)cc2)nc1CN1CCC(C(=O)N2CCN(Cc3ccccc3)CC2)CC1", "hERG current change (%, negative = inhibition) at 1uM": -48.1}
{"smiles": "COc1ccc(CNC2CCN(Cc3ccccc3)CC2)cc1", "hERG current change (%, negative = inhibition) at 1uM": -3.31}
{"smiles": "CC(=O)c1ccc2c(c1)OCCOCCOCCOCCOCCO2", "hERG current change (%, negative = inhibition) at 1uM": -11.8}
{"smiles": "Cc1ccc(-c2nc3ccccc3c(=O)n2-c2ncccc2C)cc1", "hERG current change (%, negative = inhibition) at 1uM": 0.712}
{"smiles": "O=C1C2CCCCN2C(=O)N1CCCN1CCN(c2ccc(F)cc2)CC1", "note": "(stereo not drawn)", "hERG current change (%, negative = inhibition) at 1uM": -3.12}
{"smiles": "CC(C)C[C@@H](CO)NC(=O)CC[C@H](NC(=O)OC(C)(C)C)C(=O)N(Cc1ccccc1)Cc1ccccc1", "hERG current change (%, negative = inhibition) at 1uM": 16}
{"smiles": "CCN1C(=O)C2(C(C(=O)c3ccc(C)o3)=C(O)C(=O)N2CCCN(C)C)c2ccccc21", "note": "(stereo not drawn)", "hERG current change (%, negative = inhibition) at 1uM": 14}
{"smiles": "COc1ccc(C(=O)N2CCN(Cc3ccc4c(c3)OCO4)CC2)cc1[N+](=O)[O-]", "hERG current change (%, negative = inhibition) at 1uM": -6.08}
